In PubChem BioAssay (NCI) one finds growth data, which are given here for 17 molecules.

The panel holds about 83,000 compounds, 20% with a hit somewhere; the sample as a whole holds those more often.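 Cells were grown in 96-well plates and exposed to the test compound at a single concentration for 48 hours; results are reported as percent growth, with values below 10 considered active.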 Values without a mark were called inactive. Active and inactive are the calls of the source.

Common to all, as to test: NCI-60 one-dose screen, 48 h (100 = growth as untreated, 0 = no growth, -100 = all killed)
What all share (details): 10 µM unless noted

Assay [1] relates to RPMI-8226 leukemia.
Assay [2] has as its system OVCAR-8 ovarian.
The test system of assay [3] is OVCAR-5 ovarian.
The subject of assay [4] is OVCAR-4 ovarian.
In assay [5] the test system is SK-OV-3 ovarian.
Assay [6] deals with IGROV1 ovarian.
For assay [7], the system named is OVCAR-3 ovarian.
The test system of assay [8] is HS 578T breast.
Assay [9] concerns NCI/ADR-RES ovarian.
Assay [10] relates to T-47D breast.
The test system of assay [11] is BT-549 breast.
In assay [12] the test system is MDA-MB-435 melanoma.
Assay [13] deals with SW-620 colon.
Assay [14] relates to MCF7 breast.
The subject of assay [15] is HCT-116 colon.
Assay [16] concerns HCC-2998 colon.
Assay [17] concerns KM12 colon.

For `O=C(CCCC(=O)Nc1ccc(-n2nnc3cc(Cl)c(Cl)cc32)cc1)Nc1ccc(-n2nnc3cc(Cl)c(Cl)cc32)cc1`, the growth in [1] is 81.1%; in assay [2], 25.5%; in [3], 87.6%; in assay [4], -5.56% (active); in assay [5] it was 31%; in assay [6], 59.8%. In addition, the growth in [7] is 56.1%; in assay [8], 49.8%; in assay [9], 84.5%; in [10], 36.7%; in assay [11], 51.2%; in assay [12], 51.2%. Moreover, the growth in assay [13] was 49.6%; in [14] it was 22.6%; in assay [15], 45.3%; in [16], 93.7%; in assay [17], 70.9%.
Turning to `CCOC(=O)c1cnn(-c2nc(-c3ccc(F)cc3)c(C#N)c(N3CCOCC3)n2)c1N`, the growth in assay [1] is 103%; in assay [2], 100%; in assay [3], 95%; in [4], 101%; in assay [5] it was 101%; in [6], 102%. Further, the growth in assay [7] was 113%; in [8], 103%; in [9], 96.7%; in [10], 83.9%; in assay [11] it was 95.6%; in [12], 99.1%. In addition, the growth was 104% in [13]; 89.9% in assay [14]; 99.5% in [15]; 111% in [16]; 105% in [17].
In the case of `COc1ccc(-c2cc(-c3nnc(SCC(=O)Nc4ccc(/C(C)=N\O)cc4)o3)c3ccccc3n2)cc1`, the growth in assay [1] is 99%; in assay [2], 105%; in assay [3] it was 113%; in assay [4], 103%; in assay [5] it was 111%; in assay [6], 112%. Also, the growth is 98% in assay [7]; 99.9% in assay [8]; 102% in [9]; 102% in [10]; 108% in assay [11]; 110% in assay [12]. Besides, the growth in assay [13] was 105%; in assay [14], 96.1%; in assay [15], 107%; in assay [16], 101%; in assay [17], 101%.
In the case of `CCC[S@@](=O)c1ccc2nc(NC(=O)OC)[nH]c2c1`, the growth in assay [1] was 95%; in assay [2], 77.1%; in [3], 102%; in [4] it was 98.9%; in assay [5] it was 63.6%; in assay [6], 91.3%. Besides, the growth is 93.5% in assay [7]; 91.2% in [8]; 91.5% in assay [9]; 78.1% in assay [10]; 79.1% in assay [11]; 16.6% in assay [12]. Also, the growth in assay [13] was 71%; in [14], 61.9%; in assay [15] it was 79.6%; in assay [16] it was 90%; in [17], 65.6%.
`C=C(C)[C@@H]1CC[C@]2(C(=O)O)CC[C@]3(C)[C@H](CC[C@@H]4[C@@]5(C)C[C@@H](CC#Cc6ccc(Cl)cc6)C(=O)C(C)(C)[C@@H]5CC[C@]43C)[C@@H]12`: the growth is 22.5% in assay [1]; 48.1% in assay [2]; 70.9% in assay [3]; 29.1% in assay [4]; 61.5% in assay [5]; 70.1% in assay [6]. Moreover, the growth in [7] was 46.6%; in [8], 55.3%; in [9] it was 71.7%; in assay [10] it was 39.4%; in assay [11] it was 46.5%; in assay [12] it was 46.6%. Besides, the growth in [13] is 41.3%; in [14], 36.3%; in assay [15] it was 22%; in assay [16], 50.3%; in [17] it was 26.3%.
Consider `O=C(O)c1ccc(-n2cc(/C=N/Nc3ccc(Cl)cc3Cl)c(-c3ccccc3)n2)cc1`, for which the growth in assay [1] was 83.2%; in assay [2], 98.6%; in assay [3] it was 107%; in [4], 87.3%; in [5] it was 89.4%; in [6], 89%. Moreover, the growth in [7] is 88.7%; in assay [8] it was 107%; in assay [9] it was 92.3%; in assay [10], 70.7%; in [11], 79.3%; in assay [12] it was 95.5%. In addition, the growth in assay [13] is 96.3%; in [14], 69.8%; in assay [15] it was 76.8%; in [16] it was 101%; in [17], 83.4%.
Regarding `COc1cc(NC(=O)COc2cc(C)nc3ccc(OC)cc23)cc(OC)c1`, the growth in assay [1] is 81.3%; in assay [2], 93.6%; in [3] it was 107%; in [4], 99%; in assay [5], 96.3%; in [6], 104%. Also, the growth in [7] was 98.9%; in assay [8] it was 95.1%; in assay [9], 86.6%; in assay [10] it was 95.8%; in [11] it was 85.5%; in assay [12], 100%. Further, the growth in assay [13] is 99.7%; in [14] it was 86.8%; in assay [15], 90.2%; in assay [16], 101%; in [17] it was 96.8%.
On to `NC(=N\N=C\c1ccccc1O)/C(N)=N/N=C/c1ccccc1O`, for which the growth in [1] is 61.1%; in [2], 81.3%; in assay [3], 96.7%; in assay [4], 6.53% (active); in assay [5], 92.4%; in assay [6], 97.8%. Also, the growth in assay [7] was 63.1%; in assay [8], 68.8%; in assay [9] it was 83.3%; in assay [10], 64%; in assay [11], 72%; in assay [12], 72.2%. Further, the growth was 71.5% in [13]; 69.4% in assay [14]; 81.3% in [15]; 99.1% in assay [16]; 55.8% in [17].
`COc1ccc2cc(/C=C3\N=C(c4cc(OC)c(OC)c(OC)c4)OC3=O)c(OC)nc2c1`: the growth in assay [1] is 104%; in assay [2], 98.4%; in assay [3], 108%; in [4], 101%; in assay [5], 96.5%; in assay [6], 109%. In addition, the growth was 109% in [7]; 97.2% in [8]; 105% in assay [9]; 96.5% in assay [10]; 104% in [11]; 106% in [12]. In addition, the growth was 100% in assay [13]; 99.8% in assay [14]; 97.9% in assay [15]; 102% in [16]; 98.9% in assay [17].
In the case of `COC1=CC2C=C(C3N(c4ccccc4)NC(=O)[C@@H]4CCCN34)C(=O)NC2C=C1` (some centres undefined), the growth in [1] is 110%; in assay [2] it was 110%; in assay [3], 107%; in assay [4], 96.8%; in assay [5], 104%; in assay [6], 105%. Besides, the growth in assay [7] was 104%; in assay [8], 99%; in [9], 101%; in [10], 99%; in assay [11] it was 97.4%; in assay [12], 97%. Further, the growth is 105% in assay [13]; 94.1% in assay [14]; 93.8% in assay [15]; 94.8% in assay [16]; 100% in [17].
Regarding `C=C(C)[C@@H]1CC[C@]2(C(=O)O)CC[C@]3(C)[C@H](CC[C@@H]4[C@@]5(C)C[C@@H](CC#Cc6ccccc6C)C(=O)C(C)(C)[C@@H]5CC[C@]43C)[C@@H]12`, the growth was 14.6% in assay [1]; 24.3% in assay [2]; 61% in assay [3]; 31.4% in assay [4]; 34.2% in [5]; 62% in assay [6]. Moreover, the growth in assay [7] was 18.3%; in assay [8], 45%; in assay [9], 48%; in assay [10] it was 20.7%; in assay [11], 43.4%; in assay [12], 55.5%. Also, the growth in assay [13] was 25.7%; in assay [14] it was 15.3%; in [15], 12.5%; in assay [16], 31.7%; in assay [17], 20.3%.
On to `Cc1cccc(C)c1NCc1nnc(-c2ccc(O)cc2)o1`, for which the growth in assay [1] was 95.5%; in [2] it was 107%; in [3], 95.5%; in assay [4] it was 99%; in assay [5], 114%; in assay [6] it was 99.9%. Also, the growth in assay [7] is 99.4%; in [8] it was -4.35% (active); in assay [9] it was 96.8%; in [10], 91.5%; in assay [11] it was 97.1%; in [12], 99.1%. Also, the growth in assay [13] was 100%; in [14], 90.6%; in assay [15] it was 102%; in [16], 100%; in assay [17] it was 97%.
Turning to `COC(=O)c1oc2c(C(=O)/C=C/c3ccc(OC)cc3)c(OCCCN3CCCCC3)ccc2c1C`, the growth in assay [1] is -65.7% (active); in assay [2], -22.7% (active); in [3] it was 23.3%; in assay [4], 14.1%; in assay [5] it was 28.5%; in assay [6] it was 9.13% (active). In addition, the growth is 26.5% in [7]; 12.6% in [8]; 0.873% (active) in assay [9]; 38.5% in assay [10]; 22.9% in assay [11]; 6.56% (active) in assay [12]. The growth was -17.9% (active) in assay [13]; 6.82% (active) in assay [14]; 1.36% (active) in assay [15]; -45% (active) in assay [16]; -11.5% (active) in assay [17].
Turning to `CCSc1ccc(C2C(Br)C(=O)N2c2cc(OC)c(OC)c(OC)c2)cc1` (centres undefined), the growth in [1] is 9.73% (active); in assay [2] it was 17.4%; in assay [3], 31.1%; in assay [4], 38.3%; in assay [5] it was 21.8%; in assay [6], 29.1%. In addition, the growth in assay [7] is 3.63% (active); in assay [8], 8.62% (active); in [9], 14%; in assay [10] it was 67.4%; in assay [11] it was 13.8%; in [12] it was -1.6% (active). For the same molecule, the growth was 23% in [13]; 13.2% in assay [14]; 4.7% (active) in [15]; 31.7% in [16]; 17% in assay [17].
Consider `C#Cc1ccccc1NC(=O)c1sc2nc3c(cc2c1N)CCCCCC3`, for which the growth was 56.4% in assay [1]; 75.7% in assay [2]; 93.1% in assay [3]; -19% (active) in assay [4]; 36.9% in assay [5]; 74.5% in assay [6]. Also, the growth in assay [7] was 30.9%; in assay [8] it was 8.22% (active); in [9], 67.4%; in [10], 49.7%; in [11] it was 37.3%; in [12] it was 74.5%. Besides, the growth in assay [13] is 27.6%; in assay [14], 58.4%; in assay [15] it was 75.5%; in assay [16], 104%; in assay [17] it was 42.7%.
Turning to `CCOC(=O)c1c(C(F)(F)F)n([O-])c2ccc(Cl)cc2[n+]1=O`, the growth was -69.8% (active) in [1]; -42.6% (active) in assay [2]; -27.8% (active) in [3]; -35.3% (active) in assay [4]; 66.6% in assay [5]; -30.3% (active) in assay [6]. Besides, the growth is -70.5% (active) in assay [7]; 13.8% in assay [8]; 8.49% (active) in [9]; -53% (active) in [10]; -59.6% (active) in [11]; -70.1% (active) in assay [12]. In addition, the growth was -64.7% (active) in assay [13]; -57.6% (active) in [14]; -62.8% (active) in [15]; -90.8% (active) in assay [16]; -78.5% (active) in assay [17].
Regarding `COc1cc(-c2csc(NC(=O)Nc3ccc(Cl)cc3)n2)cc(OC)c1OC`, the growth was 8.27% (active) in assay [1]; 10.4% in assay [2]; 76.9% in assay [3]; 9.02% (active) in assay [4]; 53.5% in assay [5]; 42.6% in [6]. Also, the growth is 19.4% in assay [7]; 58.9% in [8]; 7% (active) in assay [9]; -7.45% (active) in assay [10]; 31.9% in assay [11]; 18.1% in [12]. In addition, the growth in assay [13] was 42.1%; in assay [14] it was 8.71% (active); in assay [15], 17.8%; in assay [16], 38.9%; in assay [17], 13.4%.
